Screening results deposited in PubChem by several laboratories.
Shown are actives, neighbours in structure and some others; about 27% of the full set was active somewhere.
CYP2C9 act – human CYP2C9 activators, primary screen, biochemical, luminescence; activation factor at 5 µM; AID 1024, 2008; Cytochrome P450 2C9 (Homo sapiens), P11712; recombinant CYP2C9, luciferin-H conversion; active compounds read high; factor 1 = untreated enzyme, 0 = blocked; 96,000 tested, 1.4% active;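 active = activation factor of 2 or more for CYP2C9 at a 5 µM dose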
Target sequence (P11712 whole entry, looked up): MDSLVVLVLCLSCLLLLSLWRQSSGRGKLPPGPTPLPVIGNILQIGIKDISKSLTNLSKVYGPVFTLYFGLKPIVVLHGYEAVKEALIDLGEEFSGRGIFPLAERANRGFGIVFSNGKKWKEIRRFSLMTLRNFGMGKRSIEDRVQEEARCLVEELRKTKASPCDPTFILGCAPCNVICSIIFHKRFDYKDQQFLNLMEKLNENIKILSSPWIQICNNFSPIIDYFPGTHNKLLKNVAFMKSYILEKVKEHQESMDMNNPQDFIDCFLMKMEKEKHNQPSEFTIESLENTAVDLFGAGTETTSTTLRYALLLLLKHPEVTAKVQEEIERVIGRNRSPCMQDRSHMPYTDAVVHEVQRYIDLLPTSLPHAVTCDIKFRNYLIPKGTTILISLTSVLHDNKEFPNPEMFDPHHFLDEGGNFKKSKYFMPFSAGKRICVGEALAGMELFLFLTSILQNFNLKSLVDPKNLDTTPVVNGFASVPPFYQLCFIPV
Cav3 T inh – Cav3.2 calcium influx blockers – cell-based, Fluo-4 calcium fluorescence, FDSS, MLSMR library, primary screen; Cav3.2-expressing cells; active compounds read low; B-score at 10 µM; 100,000 tested, 4% active; AID 449739, 2010;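 active = single-dose well whose peak fluorescence ratio is a statistical outlier from its plate by either plate-standardised score or position-corrected B-score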
CYP2C19 activ – human CYP2C19 activators, primary screen, biochemical, luminescence; Cytochrome P450 2C19 (Homo sapiens), P33261; recombinant CYP2C19, luciferin-H EGE luminescence; active compounds read high; 0 = fully inhibited enzyme, 1 = untreated enzyme; activation factor at 5 µM; 96,000 tested, under 10 active; AID 1025, 2008;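 active = activation factor of at least 2 at 5 µM in the primary screen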
CYP2C9 inhib – blockers of cytochrome P450 2C9 activity – biochemical, luminescence, ADME assay, primary screen. P11712. CYP2C9 Supersomes, luciferin-H conversion. inhibition, % at 5 µM. 96,000 tested, 20% active. AID 777, 2007;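 active = blocking of liver enzyme CYP2C9 beyond about 50% at 5 µM, limit read from the data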
CYP2C19 inhib – blockers of cytochrome P450 2C19 activity – biochemical, luminescence, ADME assay, primary screen. inhibition, % at 5 µM. CYP2C19 Supersomes, luciferin-H EGE luminescence, 30 min. 96,000 tested, 21% active;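 active = CYP2C19 inhibition above a set limit at 5 µM in the primary screen, cut at about 50% in these data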
Numbers stand for hits; 0 = inactive; - = no result given.

SMILES | CYP2C9 act | Cav3 T inh | CYP2C19 activ | CYP2C9 inhib | CYP2C19 inhib
CC1=C(C(=O)NC(C)c2ccc3c(c2)OCCO3)C2(CCC(C)CC2)OC1=O (centres undefined) | - | 0 | - | - | -
CCCS(=O)(=O)N1CCCC(C(=O)N2CCN(c3ccccn3)CC2)C1 (centres undefined) | 0 | 0 | 0 | 0 | 0
CC(C)(C)S(=O)c1cccs1 (centres undefined) | 0 | 0 | 0 | 0 | 0
Cc1onc(-c2c(Cl)cccc2Cl)c1C(=O)Nc1ccc2c(c1)OCO2 | 0 | 0 | 0 | 81 | 0
CCn1c(=O)cc(SCC(=O)Nc2cccc(SC)c2)c2ccccc21 | 0 | 0 | 0 | 0 | 0
Cc1ccc(C(=O)N/C(=C\c2ccco2)C(=O)NCCCn2ccnc2)cc1C | 0 | 0 | 0 | 71 | 79
CCOc1cc2[nH]c(=O)n(CCCCC(=O)NCc3ccco3)c(=O)c2cc1OCC | - | 0 | - | - | -
CCn1c(C)c(C(C)=O)c(SC)nc1=S | 0 | 0 | 0 | 0 | 0
C/C(=C\C(=O)O)C12CC3CC(CC(C3)C1)C2 | 0 | 0 | 0 | 0 | 0
COc1ccc(S(=O)(=O)Cc2ccc(C(=O)N3CCc4ccccc4C3)o2)cc1 | 0 | 0 | 0 | 53 | 89
Cc1ccc(OCC(=O)NCc2ccco2)cc1C | 0 | 0 | 0 | 0 | 80
O=C(COC(=O)c1ccco1)NCc1cccs1 | 0 | 0 | 0 | 0 | 0
O=C(Nc1ccc(Cl)c(Cl)c1)N(CCCN1CCOCC1)Cc1cccs1 | 0 | 0 | 0 | 84.3 | 88.7
c1ccc(-c2nn3c(Cn4cnc5ccccc54)nnc3s2)cc1 | 0 | 0 | 0 | 0 | 79
Cc1ccc(C)c(C(=O)NCCN(C)C)c1 | 0 | 0 | 0 | 0 | 0
CCN(CC)CCOC(=O)c1ccc2c(c1)OCCO2 | 0 | 0 | 0 | 0 | 0
Cc1cc(N2CCCCCC2)nc2ccc(F)cc12 | - | 0 | - | - | -
CCC1Oc2ccccc2N(CC(=O)NCCC2=CCCCC2)C1=O (centres undefined) | 0 | 0 | 0 | 0 | 89
O=S(=O)(c1ccccc1)c1cnn(-c2ccccc2)c1-c1ccc(F)cc1 | 0 | -5.83 | 0 | 0 | 0
CC1(C)C(=O)OC(c2ccco2)C(C)(C)C1=O (centres undefined) | 0 | 0 | 0 | 0 | 0
COc1ccc(CN(CCCN2CCOCC2)S(=O)(=O)N(C)C)cc1OC | 0 | 0 | 0 | 0 | 0
COc1ccc(NC(=O)c2oc3ccccc3c2NC(=O)c2ccco2)c(OC)c1 | 0 | 0 | 0 | 0 | 0
Cc1cccc(N(CC(=O)NC2CCCC2)C(=O)c2cc3cc4cccc(C)c4nc3s2)c1C | 0 | -3.26 | 0 | 89.5 | 0
O=C(O)CCCCCCCCCC(=O)c1cccs1 | 0 | 0 | 0 | 0 | 0
CCCN1C(=O)c2ccc(C(=O)Nc3nccs3)cc2C1=O | 0 | 0 | 0 | 0 | 0
SMILES | CYP2C9 act | Cav3 T inh | CYP2C19 activ | CYP2C9 inhib | CYP2C19 inhib
O=C(O)CN(c1ccc(F)cc1)S(=O)(=O)c1ccc2c(c1)OCCO2 | 0 | 0 | 0 | 0 | 0
COc1ccc2c(Cl)c(C(=O)NCCCn3ccnc3)sc2c1 | 0 | 0 | 0 | 90.8 | 97.5
O=C(Nc1ccc(F)c(F)c1)c1ccc2c(c1)OCO2 | 0 | 0 | 0 | 0 | 94
O=C(CSc1nc2ccccc2o1)Nc1nncs1 | 0 | 0 | 0 | 55.4 | 0
COc1cc(/C=N/NC(=O)C(C)n2nnc3ccccc32)ccc1O (centres undefined) | 0 | - | 0 | 0 | 0
COc1ccc(NC(=O)N2CCCc3ccccc32)cc1 | 0 | 0 | 0 | 0 | 68.7
CC(C)(C)c1ccc(-c2nnc(SCCN3C(=O)c4ccccc4C3=O)o2)cc1 | 0 | 0 | 0 | 84 | 78
CC1CN(c2cc(=O)n(-c3ccccc3)c(=O)[nH]2)CC(C)O1 (centres undefined) | 0 | 0 | 0 | 0 | 0
COc1ccc(OCC(=O)Nc2ccc(NC(=O)c3ccco3)cc2)cc1 | 0 | 0 | 0 | 0 | 0
CN(c1cccc(NC(=O)Nc2cccc(Cl)c2)c1)S(C)(=O)=O | 0 | 0 | 0 | 72.5 | 61.6
Cc1noc(NS(=O)(=O)c2ccc(NC(=O)CS(=O)(=O)c3ccccc3)cc2)c1C | 0 | - | 0 | 54 | 0
CC(=O)NC(=O)c1nnn(Cc2ccccc2)c1NC(C)=O | 0 | 0 | 0 | 0 | 0
CCCn1c(SCC(=O)Nc2ccccc2-c2ccccc2)nnc1-c1ccoc1C | 0 | -5.88 | 0 | 87.1 | 81.9
CC(NC(=O)Cn1c(NCCO)nc2ccccc21)c1ccccc1 (centres undefined) | 0 | 0 | 0 | 0 | 0
Cc1cccc(NC(=S)NC(NC(=O)OCc2ccccc2)C(Cl)(Cl)Cl)c1 (centres undefined) | 0 | 0 | 0 | 76 | 77
CCN(CC)C(=O)CSc1nnc(-c2ccc(S(=O)(=O)N3CCCC3)cc2)o1 | 0 | 0 | 0 | 0 | 0
O=C(Nc1ccc(OC(=O)c2ccncc2)cc1)c1ccncc1 | 0 | 0 | 0 | 0 | 0
FC(F)(F)c1cc(C(F)(F)F)c2ccc(Oc3ccccc3)nc2n1 | 0 | -4.7 | 0 | 0 | 0
CCOc1ccc2cc(C#N)c(SCC(=O)N3CCC(C)CC3)nc2c1 | 0 | 0 | 0 | 63 | 0
O=S(=O)(c1ccc2c(c1)OCCO2)N(Cc1ccc(F)cc1)Cc1nnc(-c2cccs2)o1 | 0 | 0 | 0 | 87 | 0
Cc1cccc(N(CC(=O)Nc2ccccc2F)S(C)(=O)=O)c1 | 0 | 0 | 0 | 69 | 92
CCc1sc(C(=O)NC2CCN(C)CC2)cc1Br | 0 | 0 | 0 | 0 | 0
O=C(Nc1ccccc1)C1(c2ccccc2)CC1(Cl)Cl (centres undefined) | - | -7.54 | - | - | -
CCOC(=O)N1CCN(C(=O)c2ccc3nc(SCc4ccc(F)cc4)n(C)c3c2)CC1 | 0 | - | 0 | 65 | 0
CC(=O)NC(C1C(=O)CC(C)(C)CC1=O)(C(F)(F)F)C(F)(F)F | 0 | 0 | 0 | 0 | 0
SMILES | CYP2C9 act | Cav3 T inh | CYP2C19 activ | CYP2C9 inhib | CYP2C19 inhib
O=C(CC1Oc2ccc(Cl)cc2NC1=O)NC1CCCCCC1 (centres undefined) | 0 | 0 | 0 | 0 | 0
O=C(NCCN1C(=O)CCC1=O)c1ccncc1 | 0 | 0 | 0 | 0 | 0
Cc1cc(C)c2c(N)c(C(=O)NCc3ccco3)sc2n1 | - | 0 | - | - | -
CCOC(=O)C(O)(C1C(=O)CC(C)(C)CC1=O)C(F)(F)F (centres undefined) | 0 | 0 | 0 | 93.3 | 0
N#CC1=C(N)NC(SCC(=O)Nc2ccccc2)=C(C#N)C12CCCCC2 | - | -5 | - | - | -
CCN1CCN(C(c2ccccn2)c2c(NC(=O)c3ccccc3)sc(C)c2C)CC1 (centres undefined) | 0 | 0 | 0 | 0 | 0
O=C(c1ccccc1OCc1ccccc1Br)N1CCN(c2ncccn2)CC1 | 0 | - | 0 | 99 | 97
